{"source": "the supplement of paper PMC5641865", "about": "“A screen for kinase inhibitors identifies antimicrobial imidazopyridine aminofurazans as specific inhibitors of the Listeria monocytogenes PASTA kinase PrkA” (The Journal of Biological Chemistry, 2017)", "note": "± gives the standard deviation of the averaged measurements.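 Further: End-point A600 read in BHI broth at 37 °C with 2% DMSO, inhibition computed as (1 − OD with compound plus ceftriaxone ÷ OD with ceftriaxone only) × 100.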", "data": [{"system": "Listeria monocytogenes 10403S", "assay": "growth inhibition relative to ceftriaxone-alone control; higher = stronger potentiation of ceftriaxone growth inhibition", "details": "10 µM; ceftriaxone 1 ug/ml; 12 h", "units": {"growth inhibition": "%"}, "values": [{"smiles": "O=C1NC(=O)C(c2ccccc2[N+](=O)[O-])=C1Nc1ccc(O)c(Cl)c1", "growth inhibition": "52.5 ± 49"}, {"smiles": "COc1cc(N2CCC(N3CCN(C)CC3)CC2)ccc1Nc1ncc(Cl)c(Nc2ccccc2S(=O)(=O)C(C)C)n1", "growth inhibition": "79.1 ± 24"}, {"smiles": "Fc1ccc(-c2c(-c3ccncc3)nc3n2CCS3)cc1", "growth inhibition": "-6.65 ± 12"}, {"smiles": "Nc1nonc1-c1nc2cnccc2n1C1CCCCC1", "growth inhibition": "12.4 ± 3.9"}, {"smiles": "CO[C@H]1C[C@@H]2CC[C@@H](C)[C@@](O)(O2)C(=O)C(=O)N2CCCC[C@H]2C(=O)O[C@H]([C@H](C)C[C@@H]2CC[C@@H](OCCO)[C@H](OC)C2)CC(=O)[C@H](C)/C=C(\\C)[C@@H](O)[C@@H](OC)C(=O)[C@H](C)C[C@H](C)/C=C/C=C/C=C/1C", "note": "[Everolimus (RAD001)]", "growth inhibition": "27.5 ± 19"}, {"smiles": "C[C@]1(O)C[C@@H](c2nc(-c3ccc4ccc(-c5ccccc5)nc4c3)c3c(N)nccn32)C1", "note": "[Linsitinib (OSI-906)]", "growth inhibition": "56.8 ± 25"}, {"smiles": "Cc1cc(C)c(/C=C2\\C(=O)Nc3ccccc32)[nH]1", "note": "[Semaxanib (SU5416)]", "growth inhibition": "-4.38 ± 12"}, {"smiles": "C[C@@H](Oc1cc(-n2cnc3ccc(OC[C@@H](O)CO)cc32)sc1C(N)=O)c1ccccc1Cl", "growth inhibition": "-3.67 ± 1.5"}, {"smiles": "COc1cccc(-c2cc(=O)c3ccccc3o2)c1N", "growth inhibition": "6.7074 ± 0.0026"}, {"smiles": "Cc1nnc(-c2ccc(C)c(-c3ccc(C(=O)Nc4cccc(C#N)c4)cc3)c2)o1", "growth inhibition": "6.6 ± 12"}, {"smiles": "CN(C[C@@H]1COCCO1)S(=O)(=O)Nc1ccc2ccc3ncc(-c4cnn(C)c4)cc3c(=O)c2c1", "growth inhibition": "-22.01 ± 0.12"}, {"smiles": "Cc1cc(Nc2nc(N[C@@H](C)c3ccc(F)cc3)c(C#N)cc2F)n[nH]1", "growth inhibition": "96.93 ± 0.13"}, {"smiles": "CN(C)C(=O)O[C@H]1CN[C@H](C#Cc2cc3ncnc(Nc4ccc(OCc5cccc(F)c5)c(Cl)c4)c3s2)C1", "growth inhibition": "-7.88 ± 10"}, {"smiles": "CCn1c(-c2nonc2N)nc2cncc(C(=O)NCCNC)c21", "growth inhibition": "-6.44 ± 0.39"}, {"smiles": "COc1cc2ncnc(Nc3ccc4c(cnn4Cc4ccccc4)c3)c2cc1OC", "growth inhibition": "-12.1 ± 18"}, {"smiles": "COc1cc2ncn(-c3cc(O[C@H](C)c4ccccc4Cl)c(C(N)=O)s3)c2cc1OC", "growth inhibition": "-3.78 ± 5.6"}, {"smiles": "CC(C)n1nc(-c2ccc3oc(N)nc3c2)c2c(N)ncnc21", "growth inhibition": "-0.352 ± 1.4"}, {"smiles": "C=CC(=O)Nc1cc2c(Nc3ccc(F)c(Cl)c3)ncnc2cc1OCCCN1CCOCC1", "note": "[CI-1033 (Canertinib)]", "growth inhibition": "21.5 ± 6.1"}, {"smiles": "CNC(=O)c1cncc(/C=C/c2c(C)cccc2C)c1", "growth inhibition": "-1.2 ± 3.7"}, {"smiles": "Cc1cccc(-c2n[nH]cc2-c2ccc3ncccc3n2)n1", "growth inhibition": "-9.12 ± 7.3"}, {"smiles": "COc1cc(N2CCN(C(C)C)CC2)ccc1Nc1nc(Nc2cccc(F)c2C(=O)O)c2cc[nH]c2n1", "growth inhibition": "-0.452 ± 1.2"}, {"smiles": "CCn1c(-c2nonc2N)nc2c(C#CC(C)(C)O)nc(OC[C@@H](N)c3ccccc3)cc21", "growth inhibition": "71.3 ± 3.1"}, {"smiles": "COc1cc(/C=N/Nc2ncnc3c2cnn3C(C)C)ccc1O", "growth inhibition": "-1.18 ± 2.2"}]}]}
